From PubChem
This is one part of a sample in which hits are shown more often than they occur.
Tgondii IFNg – inhibitors of Toxoplasma gondii growth with IFN-gamma; Toxoplasma gondii growth in IFN-gamma-treated host cells; stronger effect = lower value; activity change, negative = inhibition, % (concentration not given with the values); 69,000 compounds, 3.8% hits; in the data active = activity change below about -70%, passing the limit was not always enough;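 also: host cells are HeLa cells infected with Toxoplasma gondii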
Starred values were filed as active, the others as inactive; i = inactive; ! = not confirmed by another sample.

SMILES	Tgondii IFNg
CN(C)CC1(O)CCCN(S(=O)(=O)N(C)Cc2ccccc2)CC1 (configuration not stated)	-77.9*
CC(C)Cc1cc(CNc2nc(-c3cccnc3)nc3c2CCNC3)no1	-35.9
CN(C)c1ccc(NC(=O)Nc2ccccc2)cc1	203.6
O=C(CCCc1ccc(-c2ccccc2F)cc1)Nc1ccc(O)cc1	-80.3*
Cc1ccc(-c2nc(C(=O)NCCN3CCOCC3)c3n2CCCCC3)cc1	13.1
COc1cccc(-n2c(=O)c(C(=O)Nc3cccc(Cl)c3)c(O)c3cccnc32)c1	57.2
COc1cccc(-c2ccc3c(c2)[C@H]2[C@H](CCN2C(=O)c2ccccc2F)[C@@H](CO)N3C)c1	-62.3
CN(C)C(=O)c1ccc(N2CCC(NCCN3CCCC(c4ccccc4)C3)CC2)cc1 (configuration not stated)	-1.0
COc1cccc(NC(=O)Nc2ccc3c(c2)C(=O)N(C)C[C@@H](OC)[C@@H](C)CN[C@H](C)CO3)c1	-26.4
COc1cccc(CNC(=O)c2cc3c(s2)CCN3C(=O)c2ccc(F)cc2)c1	-86.9*
CCSCCC(=O)N1CCCC(c2nn(C)c(=O)n2-c2ccccc2)C1 (configuration not stated)	-1.8
CCCCCCSc1nsc(NC(C)=O)n1	55.4
CCCc1cc(CNC(=O)c2cc(-c3cccs3)no2)on1	-4.0
O=C(O)C(Cc1ccc(F)cc1)c1ccccc1 (configuration not stated)	-10.1
CC(=O)c1ccc(N2C[C@@H]3C4CCC(CC4)[C@@H]3C2)nc1	197.3
CN(Cc1cc(-c2ccccc2)no1)Cc1cccnc1N	28.0
O=S(=O)(NCc1ccc(F)cc1F)c1ccc(-c2ccno2)s1	34.5
COc1ccc(-c2nc(Nc3ccc(Cl)cc3)c3ccccc3n2)cc1	-42.3
Cc1nc(CC(=O)N2CCCC2c2ccc3c(NCc4ccccc4)n[nH]c3n2)cs1 (configuration not stated)	-76.2*
Cc1cccc(CN2C[C@H]3[C@H](C(=O)N(C)C)CCS(=O)(=O)[C@H]3C2)c1	-46.7
COc1cc2oc3cc(OC)c(OC)c(CC=C(C)C)c3c(=O)c2c(O)c1CC=C(C)C	8.1
CCc1cc(C(C)Nc2nc(-c3cccnc3)nc3c2CNC3)on1 (configuration not stated)	-88.2*
Cc1ccc(NC(=O)CS(=O)CC(=O)Nc2ccc3c(c2)CCC3)cc1Cl (configuration not stated)	-88.2*
Cc1cc(C)c2c(n1)sc1c(=O)oc(C)nc12	13.9
COc1ccccc1-c1cc(NC(=O)c2cccc(Cn3ccnc3C)c2)n(C)n1	-7.4
SMILES	Tgondii IFNg
O=C(Nc1ccccc1)OCCCCCOC(=O)Nc1ccccc1	-18.5
COc1ccc(-c2coc3cc(O)ccc3c2=O)c(O)c1O	17.7
O=C(c1ccccc1)N1CCC2(CC1)Nc1ccc(Cl)cc1-n1cccc12	6.4
N#Cc1c(C(F)(F)F)cc(-c2ccccc2)nc1SCC(N)=O	29.8
O=C(CN1CCN(c2nc3ccccc3s2)CC1)Nc1ccnn1C1CCCC1	-49.1
Cc1ccc(N(CC(=O)NCCCC2CCOC2)S(C)(=O)=O)cc1 (configuration not stated)	1.0
C[C@H](CO)N1C[C@H](C)[C@@H](CN(C)Cc2cccc3c2OCCCO3)OCc2cnnn2CCCC1=O	201.5
CCC[C@H](Nc1nc(-c2ccc(NC(=O)NCC)c(OC)c2)ncc1C)c1cccnc1	-78.3*
COCCSc1nnc(NC(=O)COc2ccc3c(c2)OCO3)s1	-83.0*
C=CCOCc1nnn2c1CN(Cc1csc(C)n1)CCC2	4.0
O=C(Cc1ccccc1)N1CCC2(CC1)Nc1ccc(Cl)cc1-n1cccc12	60.7
C(=C/c1nccc2c1[nH]c1ccccc12)/c1ccc2c(c1)OCO2	132.7
Cc1ccc(NC(=O)CN2CCN(Cc3ccccc3)CC2)cc1Cl	-24.2
CCS(=O)(=O)N1CCC2(CC1)CC(N(C)Cc1ccco1)CO2 (configuration not stated)	-6.9
CCSc1ccc2c(c1)N(CCCN1CCN(C)CC1)c1ccccc1S2	-78.0*
CCOCC1CCN(C(=O)[C@H](O)C2CCCCC2)CC1	7.5
C[C@@H]1CN([C@H](C)CO)C(=O)c2cc(NC(=O)Nc3cccc4ccccc34)ccc2O[C@@H](C)CCCCO[C@@H]1CN(C)S(=O)(=O)c1cn(C)cn1	i
C[C@@H]1CN(Cc2ccccc2F)CCN1CC(=O)Nc1ccc(N2CCCCCC2)cc1	444.4
CC(C)Oc1ccc2c(=O)c(-c3ccccc3)coc2c1	430.9
Cc1cc(C)n(C(C)CC(=O)N2CCCN(c3ccccn3)CC2)n1 (configuration not stated)	-6.8
CCOc1cccc(C(=O)Nc2ccc(N3CCN(C(=O)c4ccco4)CC3)cc2)c1	-86.4*
COc1cc(NC(=O)c2nc(Nc3ccccc3)c3ccccc3n2)cc(OC)c1	-22.1
Cc1c(Cl)cc(F)cc1S(=O)(=O)N1CC=C(c2ccccc2)CC1	-39.0
NC(=O)C1(Cc2cccc(-c3cncnc3)c2)CCCN1 (configuration not stated)	-6.1
CCCNC(=O)N(C)C[C@@H]1Oc2cc(C#C[C@@H](C)O)ccc2S(=O)(=O)N([C@H](C)CO)C[C@@H]1C	51.2
SMILES	Tgondii IFNg
CC(C)Oc1ccc(C(=O)NCCc2csc(-c3ccc(F)cc3)n2)cc1	10.3
COc1ccc2c(c1)NC1(CCN(C(=O)Nc3cccc(C)c3C)CC1)c1cccn1-2	337.2
CCOCc1ncn2c1CN(S(=O)(=O)c1ccc(C)cc1)CC2	5.9
Cc1ccccc1C1CC(=O)c2cnc3[nH]n(-c4ccccc4)c(=O)c3c2C1 (configuration not stated)	-90.9*
O=C1C(=O)N(Cc2ccc(Cl)c(Cl)c2)c2ccccc21	20.2
CS(=O)(=O)N1CC2CN(C(=O)NCc3ccccc3)CC(C1)O2	20.3
Cc1oc(-c2ccc(NC(=O)c3ccc(F)cc3)cc2)nc1Cn1cccn1	23.4
Cc1cc(CC(C)CC(C)(C)C)n(O)c(=O)c1 (configuration not stated)	-68.2
COc1cccc2ccc(CN3CCC4(CC3)C(=O)N(CCc3ccccc3)C(=O)N4C)nc12	-2.4
O=C(CN1CCCC1)N1CCN(C(=O)c2ccccc2)C1	28.7
CCCc1cc(-c2cc(NC3CCNCC3)nc3[nH]ccc23)nc(C)n1	-80.4*
O=C(Cc1ccccc1)N1CCc2ncnc(C3CC3)c2CC1	59.8
Cc1cccc(NC(=O)C(=O)NCCc2csc(-c3cccc(F)c3)n2)c1	-87.3*
CN1c2ccc(C3=CCCCC3)cc2[C@@H]2[C@@H](CCN2C(=O)c2ccccc2F)[C@@H]1CO	-75.7*
CS(=O)(=O)c1cccc(CNc2nc(Nc3ccc4c(c3)CCC(=O)N4)ncc2C(F)(F)F)c1	-68.1
N#CCC(=O)C12CC3CC(CC(C3)C1)C2	115.9
CN1CCN(CCCN(C)CC(C)(C)c2ccc(Cl)cc2)CC1	-9.2
c1ccc(CCNc2nc(-c3nnc(-c4ccccc4)o3)nc3ccccc23)cc1	-64.2
COc1cc(CNC(=O)C2(C)CCN(C(=O)CC3CCCC3)CC2)cc(OC)c1	1.4
Cc1ccc(C)c(N2CCN(C(=O)c3ccc(-n4nc(C(F)(F)F)c5c4CCCC5)cc3)CC2)c1	0.8
Cc1cc(-c2cnc(N3CCOCC3)nc2C2CCN(CC3CCC=CO3)CC2)on1 (configuration not stated)	38.3
CCOC(=O)c1nc(NCc2ccc(C)cc2)c2ccccc2n1	6.8
Nc1[nH]nc2nc3ccccc3nc12	9.0
CC(=O)Nc1ccc(C)c(NC(=S)Nc2ccc(Cl)c(Cl)c2)c1	23.4
C=CCNc1c(C(=O)OC)c(=O)[nH]c2ccc(F)cc12	32.2
CCc1c(C)nn(CC(=O)NCc2nn(C)c3ccc(C)cc23)c1C	-0.8
